Compound in this experiment: Nc1ncnc2c1ncn2[C@@H]1O[C@H](COP(=O)(O)OP(=O)(O)OP(=O)(O)O)[C@@H](O)[C@H]1O [adenosine 5'-triphosphate]
The experiment can be described thus: log2 fold change of tryptic peptide abundance, ligand vs vehicle (limited proteolysis) (log2 ratio); higher = more trypsin-susceptible (destabilized). Conditions: ligand concentration: 5 mM; sample: E. coli desalted lysate; replicate design: treated before aliquoting. The procedure:
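HT-PELSA: desalted E. coli K-12 BW25113 lysate (with 12 mM MgCl2) incubated with 5 mM ATP (pH 7) or water for 30 min at 25 C, then a 4 min trypsin pulse at 22 C. Peptides were quantified by DIA-MS (4 replicates). Value is the peptide log2 fold change (treated/control); negative = stabilized. Scale: negative = ligand-stabilized region.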
As for “UniProt P24182 (peptide sequence: LMGDKVSAIAAMKK, peptide start residue: 112)”, the log2 fold change is -1.24.

Turning to “UniProt P09053 (peptide sequence: ILAEEIERAWAESH, peptide start residue: 404)”, the log2 fold change is -0.817.

With “UniProt P75785 (peptide sequence: SLGLTLNR, peptide start residue: 266)”, the log2 fold change is -0.884.

With “UniProt P24173 (peptide sequence: IKLPWGAPHEEER, peptide start residue: 213)”, the log2 fold change was -0.445.

For “UniProt P0CF91 (peptide sequence: SLLHLDALR, peptide start residue: 320)”, the log2 fold change is 0.694.

Regarding “UniProt P77252 (peptide sequence: DEPLTLLK, peptide start residue: 148)”, the log2 fold change stood at 0.328.

With “UniProt P21865 (peptide sequence: AIEHFFR, peptide start residue: 205)”, the log2 fold change was found to be 0.436.

Consider “UniProt P00968 (peptide sequence: AQLGSNSTMKKHGR, peptide start residue: 931)”, for which the log2 fold change is 0.849.

These data come from the supplement of paper PMC12819154, “High-throughput peptide-centric local stability assay extends protein–ligand identification to membrane proteins, tissues and bacteria” (Nature Structural & Molecular Biology, 2025).
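Further: lysate desalted by size exclusion to strip endogenous ATP, peptide intensities built from DIA-NN precursor signals, and peptides missing any value discarded before comparison.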
